The results in this text go back to PubChem BioAssay (NCATS).

Assay [1] deals with Lysosomal acid glucosylceramidase (Homo sapiens) (UniProt P04062). Put plainly: Glucocerebrosidase-p2 (AID 348; in the data active = potency below about 10 µM; also: potency is read from the fitted curve at half-maximal effect). Conditions: purified GBA, blue fluorogenic substrate, 40 min. An outline of the steps: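 Compounds titrated from 0.6 nM upwards against 0.2 nM enzyme in pH 5.9 citric acid/KH2PO4, taurocholate, tween-20; blue fluorogenic substrate 80 uM, 40 min room temperature, stopped and read Ex 365/Em 440 for AC50.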

A short description of assay [2]: AP1 Signaling Pathway (AID 357; active = well fitted curve in either direction with a large enough effect, not every such curve was filed as active;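 also: ME-180 reporter cells stimulated with EGF at its EC50 level; % is scaled to controls: 0 for no effect and ±100 for the full control effect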). Conditions: ME-180 AP-1-bla reporter, EGF-induced, beta-lactamase ratio, 5 h; at 7.69 µM (top of the series) unless noted. The method, boiled down:
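Titration-series screen for positive or negative modulators of EC50 EGF-induced signaling in ME-180 cells carrying an AP-1-driven beta-lactamase reporter. After 5 hours at 37 degrees Celsius, CCF4 460nm/530nm emission ratio gave %Activity; AC50 values derived.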

Assay [3] in a line: NFAT Signaling Pathway (AID 444; active = well fitted curve in either direction with a large enough effect, not every such curve was filed as active;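 also: carbachol stimulus at about its EC50 of 1 µM final; % is scaled to controls: 0 for no effect and ±100 for the full control effect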). Conditions: Jurkat NFAT-bla M1, carbachol, beta-lactamase ratio, 5 h; at 7.69 µM (top of the series) unless noted. The method, boiled down: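 Jurkat cells with NFAT-driven β-lactamase reporter and co-expressed M1 receptor, stimulated with carbachol (final 1 uM, ~EC50), compound titration, 5 h at 37 °C. CCF4 loaded 1 h at RT; 460/530 nm ratio gave %activity and AC50.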

Assay [4] can be described thus: Stat Signaling Pathway (AID 446; active = well fitted curve in either direction with a large enough effect, not every such curve was filed as active;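 also: ME-180 cervical cancer cells given 40 pM IL-6 alongside compound; SIE-controlled beta-lactamase reporter measured as 460/530 nm FRET emission ratio; % is scaled to controls: 0 for no effect and ±100 for the full control effect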). Conditions: ME-180 (cervical carcinoma) SIE beta-lactamase reporter, IL-6 stimulated, 5 h; at 7.69 µM (top of the series) unless noted. An outline of the steps:
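IL-6/STAT signaling read in ME-180 cells via an SIE beta-lactamase reporter. Stimulus was 40 pM IL-6 (its AC50) for 5 hrs, so both activation and inhibition register.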

Assay [5] addresses Glucocorticoid receptor (Homo sapiens) (UniProt P04150). The assay can be described thus: GR-EFC Redistribution (AID 451; calls by dose curve; also: potency is read from the fitted curve at half-maximal effect). Conditions: CHO-K1 GR-EFC translocation, beta-gal luminescence, 2 h. The method, boiled down: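 CHO-K1 cells expressing nuclear EA and GR-ED fragments of b-gal; compounds titrated up to 46 uM final, 2 h at 37 C. GR nuclear translocation read as complemented b-gal luminescence after 1 h RT detection.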

Assay [6] addresses Mitogen-activated protein kinase 10 (Mus musculus) (UniProt Q61831). Put plainly: JNK3 AlphaScreen Assay (AID 530; active = well fitted curve in either direction with a large enough effect, not every such curve was filed as active;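 also: kinase came from lysate of stimulated human HepG2 cells; signal reports phosphorylation of biotinylated GST-cJun 1-79 at Ser73 with 10 µM ATP; % is scaled to controls: 0 for no effect and ±100 for the full control effect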). Conditions: JNK3 lysate, c-Jun phosphorylation; series mostly up to 57.1 µM. The method, boiled down: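 Pre-activated (IL-1β/TNFα) JNK3 in HepG2 lysates phosphorylates biotin-GST-cJun(1-79), 10 uM ATP; anti-phospho-cJun(Ser73) AlphaScreen read at room temperature, pH 7.6 Tris buffer. Compounds pre-incubated 15 min as titrations.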
A general note: In Alpha technology, singlet oxygen from a donor bead excites a nearby acceptor bead.

Assay [7] concerns the target Dual specificity protein kinase CLK4 (Homo sapiens) (UniProt Q9HAZ1). Put plainly: qHTS Assay for Inhibitors of CDC-like Kinase 4 (Kinase-Glo Assay) (AID 1770). Also: nearly all actives have a fitted effect of over 65% in size. Also: potency is read from the fitted curve at half-maximal effect. Conditions: recombinant Clk4, Kinase-Glo ATP depletion luminescence; series mostly up to 66.7 µM. The method, boiled down:
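Clk4 25 nM, RS peptide 100 uM, ATP 1 uM, pH 7.5 Tris, 10 mM MgCl2, 2.5 mM DTT; 4.5 h RT; ATP depletion read by Kinase-Glo luminescence.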

Assay [8] shares this target. Put plainly: qHTS Assay for Inhibitors of CDC-like Kinase 4 (ADP-Glo Assay) (AID 1771). Also: nearly all actives have a fitted effect of over 70% in size. Also: potency is read from the fitted curve at half-maximal effect. Conditions: recombinant CLK4, ADP-Glo luminescence; series mostly up to 80 µM. The method, boiled down: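 25 nM Clk4 with 100 uM RS repeat peptide and 1 uM ATP (final) in buffer with 2 mM MgCl2, 0.5 mM EGTA, 2.5 mM DTT, 0.01% Triton X-100; 1 h at room temperature; ADP-Glo luminescence for ADP formed.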
(In qHTS, concentration-response curves come from the screen itself.)

For assay [9] the target is unchanged. The assay can be described thus: qHTS Assay for Inhibitors of CDC-like Kinase 4 (ADP-FP Assay) (AID 1795). Also: nearly all actives have a fitted effect of over 60% in size. Also: potency is read from the fitted curve at half-maximal effect. Conditions: Transcreener ADP fluorescence polarization; series mostly up to 50 µM. An outline of the steps:
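Kinase activity was followed as ADP output, converted from fluorescence polarization with a calibration curve. Reactions ran one hour at low ATP (1 uM) with RS peptide substrate.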

Assay [10] concerns the target Ubiquitin carboxyl-terminal hydrolase 1 (Homo sapiens) (UniProt O94782). Put plainly: Inhibitors of USP1/UAF1: Pilot qHTS (AID 504865). Also: nearly all actives have a fitted effect of over 35% in size. Also: potency is read from the fitted curve at half-maximal effect. Conditions: purified USP1/UAF1, Ub-rhodamine cleavage fluorescence; series mostly up to 54.9 µM. An outline of the steps:
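Enzyme-free wells gave the negative control, while test wells held 1nM USP1/UAF1 preincubated with compound for 15 min at room temperature. Ub-Rho at 150nM final started the reaction, and fluorescence at 480/540 nm was recorded kinetically.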

The nature of assay [11]: Primary qHTS for small molecule stabilizers of the endoplasmic reticulum resident proteome: Secreted ER Calcium Modulated Protein (SERCaMP) assay (AID 1508630). Also: % is scaled to controls: 0 for no effect and ±100 for the full control effect. Conditions: SH-SY5Y GLuc-SERCaMP (Gaussia luciferase released on ER calcium loss) secretion, thapsigargin, luminescence; series mostly up to 38.4 µM. An outline of the steps:
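GLuc-SERCaMP-expressing SH-SY5Y cells, pretreated 16 h with compound, are challenged with thapsigargin to empty ER calcium stores; after 4 h, coelenterazine is added directly to the medium and luminescence is imaged.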

The target in assay [12] is Glucocorticoid receptor (Homo sapiens) (UniProt P04150). Put plainly: GR-GFP Redistribution (AID 450;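 active = compounds whose dose series gives a full or clear partial fitted curve of increased nuclear translocation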; also: potency is read from the fitted curve at half-maximal effect). Conditions: U2OS GR-GFP nuclear translocation, laser cytometry, 2 h.
Assay [13] addresses 3',5'-cyclic-AMP phosphodiesterase 4B (Homo sapiens) (UniProt Q07343). The assay can be described thus: qHTS Assay for Inhibitors of PDE-IV (AID 607; active = well fitted activation curve with a large enough effect in the main read-out, with a control signal flat, not every such curve was filed as active; also: % of control where 0% means no effect). Conditions: HEK293 ACTOne CNG channel cells, membrane potential fluorescence; series mostly up to 22.9 µM. An outline of the steps: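 Live HEK293 cells with a modified cyclic nucleotide-gated (CNG) channel report intracellular cAMP via membrane-potential dye fluorescence (ex 535/em 590 nm). Endogenous PDE-IV was targeted. Compounds were tested at up to 22.9 uM final; RO 20-1724 100 uM served as control.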

In assay [14] the target is Cytochrome P450 2C9 (Homo sapiens) (UniProt P11712). Put plainly: qHTS Assay for Inhibitors and Substrates of Cytochrome P450 2C9 (AID 883). Also: potency is read from the fitted curve at half-maximal effect; nearly all actives have a fitted effect of over 60% in size. Conditions: recombinant CYP2C9, luciferin-H luminescence, 60 min; series mostly up to 57.1 µM. The method, boiled down: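 Signal: luciferase luminescence reporting luciferin produced by CYP2C9. Conditions: 10nM enzyme, Luciferin-H 100uM at KM, 25mM KPO4, 37C, 60 min NADPH-driven reaction. Reference: 57uM sulphaphenazole as 100% inhibition.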

Each structure is given as a SMILES string. Unmarked numbers belong to inactive results. Records with an inconclusive call do not appear. Active and inactive are the calls of the source. Unless noted, calls follow the shape of the dose curve; as a rule, active = well fitted curve in the direction sought with a large enough effect; inconclusive = small, poorly fitted or top-dose-only effect, or another doubt; inactive = no such curve, though single readings can be large; an effect the other way counts as inactive or inconclusive. Where only a bound is given, the exact number is not on record here.

Lysosomal acid glucosylceramidase (Homo sapiens), sequence (P04062 whole entry, looked up): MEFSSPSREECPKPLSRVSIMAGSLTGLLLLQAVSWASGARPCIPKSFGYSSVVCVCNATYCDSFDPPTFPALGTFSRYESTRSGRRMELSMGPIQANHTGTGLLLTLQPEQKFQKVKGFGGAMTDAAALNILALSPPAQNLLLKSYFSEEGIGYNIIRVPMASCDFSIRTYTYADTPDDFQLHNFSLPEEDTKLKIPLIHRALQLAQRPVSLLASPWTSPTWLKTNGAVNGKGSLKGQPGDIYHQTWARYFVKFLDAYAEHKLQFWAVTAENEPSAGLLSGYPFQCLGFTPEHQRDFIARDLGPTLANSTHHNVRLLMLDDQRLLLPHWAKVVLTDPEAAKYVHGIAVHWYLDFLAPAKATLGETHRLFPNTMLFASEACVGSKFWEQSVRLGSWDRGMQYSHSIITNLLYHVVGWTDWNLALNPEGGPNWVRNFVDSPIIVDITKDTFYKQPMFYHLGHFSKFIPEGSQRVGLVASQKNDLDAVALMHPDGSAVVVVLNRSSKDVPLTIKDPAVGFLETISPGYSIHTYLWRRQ
Ubiquitin carboxyl-terminal hydrolase 1 (Homo sapiens), sequence (O94782 whole entry, looked up): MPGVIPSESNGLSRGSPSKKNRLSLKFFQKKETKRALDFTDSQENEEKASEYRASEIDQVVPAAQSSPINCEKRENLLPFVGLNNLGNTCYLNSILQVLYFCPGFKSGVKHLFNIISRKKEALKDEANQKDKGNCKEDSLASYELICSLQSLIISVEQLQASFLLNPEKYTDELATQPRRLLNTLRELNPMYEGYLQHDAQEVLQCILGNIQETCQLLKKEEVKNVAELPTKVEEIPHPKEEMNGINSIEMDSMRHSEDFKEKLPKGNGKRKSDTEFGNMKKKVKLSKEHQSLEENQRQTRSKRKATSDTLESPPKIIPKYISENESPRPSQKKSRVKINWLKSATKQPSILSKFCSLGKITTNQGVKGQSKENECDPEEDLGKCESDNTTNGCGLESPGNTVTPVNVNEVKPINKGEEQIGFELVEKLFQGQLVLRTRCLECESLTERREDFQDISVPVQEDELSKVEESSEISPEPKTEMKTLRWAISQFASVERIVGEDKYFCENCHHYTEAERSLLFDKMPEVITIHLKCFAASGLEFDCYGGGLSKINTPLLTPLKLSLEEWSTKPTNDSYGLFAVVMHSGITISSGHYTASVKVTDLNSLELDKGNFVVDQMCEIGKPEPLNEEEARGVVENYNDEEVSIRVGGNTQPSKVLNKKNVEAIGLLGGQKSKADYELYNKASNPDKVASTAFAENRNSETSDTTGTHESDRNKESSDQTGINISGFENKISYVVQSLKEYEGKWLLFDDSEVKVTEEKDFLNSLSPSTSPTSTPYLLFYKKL
Dual specificity protein kinase CLK4 (Homo sapiens), sequence (Q9HAZ1 whole entry, looked up): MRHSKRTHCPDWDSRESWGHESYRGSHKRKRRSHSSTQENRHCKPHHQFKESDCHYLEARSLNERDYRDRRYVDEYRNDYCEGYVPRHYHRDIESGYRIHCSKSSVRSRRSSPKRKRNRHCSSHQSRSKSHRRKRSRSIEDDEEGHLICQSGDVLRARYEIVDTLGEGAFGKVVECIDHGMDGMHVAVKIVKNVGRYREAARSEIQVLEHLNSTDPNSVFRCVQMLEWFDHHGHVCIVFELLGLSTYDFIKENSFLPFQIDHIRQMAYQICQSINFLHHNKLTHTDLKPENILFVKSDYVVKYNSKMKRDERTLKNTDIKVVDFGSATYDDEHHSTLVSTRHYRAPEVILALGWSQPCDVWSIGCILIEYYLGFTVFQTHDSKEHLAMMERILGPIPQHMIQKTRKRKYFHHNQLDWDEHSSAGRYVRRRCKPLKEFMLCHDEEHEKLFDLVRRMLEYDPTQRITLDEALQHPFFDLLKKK
Glucocorticoid receptor (Homo sapiens), sequence (P04150 whole entry, looked up, the tested form may be a part): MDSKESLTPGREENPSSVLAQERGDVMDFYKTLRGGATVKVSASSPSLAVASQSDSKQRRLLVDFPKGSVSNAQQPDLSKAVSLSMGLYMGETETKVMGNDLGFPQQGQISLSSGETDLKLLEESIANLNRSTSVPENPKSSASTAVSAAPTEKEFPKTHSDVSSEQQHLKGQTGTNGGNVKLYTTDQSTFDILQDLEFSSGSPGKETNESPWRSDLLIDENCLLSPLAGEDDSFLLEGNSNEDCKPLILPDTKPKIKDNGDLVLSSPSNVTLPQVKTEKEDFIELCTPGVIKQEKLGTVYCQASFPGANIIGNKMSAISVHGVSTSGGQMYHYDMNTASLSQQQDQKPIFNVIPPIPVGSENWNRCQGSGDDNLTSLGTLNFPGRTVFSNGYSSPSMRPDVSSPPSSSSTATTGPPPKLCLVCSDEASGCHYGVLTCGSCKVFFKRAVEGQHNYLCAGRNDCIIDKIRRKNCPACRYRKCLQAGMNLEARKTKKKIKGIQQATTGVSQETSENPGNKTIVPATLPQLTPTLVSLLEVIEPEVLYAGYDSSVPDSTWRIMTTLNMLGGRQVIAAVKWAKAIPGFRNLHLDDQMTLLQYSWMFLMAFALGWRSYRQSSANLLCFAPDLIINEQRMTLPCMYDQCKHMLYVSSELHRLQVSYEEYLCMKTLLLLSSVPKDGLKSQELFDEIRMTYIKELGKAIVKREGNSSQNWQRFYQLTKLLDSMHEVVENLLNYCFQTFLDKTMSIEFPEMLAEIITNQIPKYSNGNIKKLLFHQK
3',5'-cyclic-AMP phosphodiesterase 4B (Homo sapiens), sequence (Q07343 whole entry, looked up): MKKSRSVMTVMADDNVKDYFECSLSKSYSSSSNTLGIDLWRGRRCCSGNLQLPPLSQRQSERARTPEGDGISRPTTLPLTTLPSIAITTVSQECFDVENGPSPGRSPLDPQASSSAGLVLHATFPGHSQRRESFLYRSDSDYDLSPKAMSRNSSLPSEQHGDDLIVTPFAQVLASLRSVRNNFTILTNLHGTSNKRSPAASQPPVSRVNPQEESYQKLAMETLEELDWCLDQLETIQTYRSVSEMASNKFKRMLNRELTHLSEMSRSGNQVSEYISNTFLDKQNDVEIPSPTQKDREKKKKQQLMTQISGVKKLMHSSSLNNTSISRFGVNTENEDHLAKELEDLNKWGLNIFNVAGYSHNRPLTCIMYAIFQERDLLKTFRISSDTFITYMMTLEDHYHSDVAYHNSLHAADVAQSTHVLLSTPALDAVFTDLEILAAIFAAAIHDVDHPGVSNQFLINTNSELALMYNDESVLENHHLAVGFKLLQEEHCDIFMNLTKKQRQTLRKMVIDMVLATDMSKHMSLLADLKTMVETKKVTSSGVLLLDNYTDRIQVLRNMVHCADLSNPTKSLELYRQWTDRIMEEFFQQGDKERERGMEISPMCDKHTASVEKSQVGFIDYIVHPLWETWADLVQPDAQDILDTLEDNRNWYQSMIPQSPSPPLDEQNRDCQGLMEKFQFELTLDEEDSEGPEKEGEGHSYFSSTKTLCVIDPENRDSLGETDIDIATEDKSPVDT
Cytochrome P450 2C9 (Homo sapiens), sequence (P11712 whole entry, looked up): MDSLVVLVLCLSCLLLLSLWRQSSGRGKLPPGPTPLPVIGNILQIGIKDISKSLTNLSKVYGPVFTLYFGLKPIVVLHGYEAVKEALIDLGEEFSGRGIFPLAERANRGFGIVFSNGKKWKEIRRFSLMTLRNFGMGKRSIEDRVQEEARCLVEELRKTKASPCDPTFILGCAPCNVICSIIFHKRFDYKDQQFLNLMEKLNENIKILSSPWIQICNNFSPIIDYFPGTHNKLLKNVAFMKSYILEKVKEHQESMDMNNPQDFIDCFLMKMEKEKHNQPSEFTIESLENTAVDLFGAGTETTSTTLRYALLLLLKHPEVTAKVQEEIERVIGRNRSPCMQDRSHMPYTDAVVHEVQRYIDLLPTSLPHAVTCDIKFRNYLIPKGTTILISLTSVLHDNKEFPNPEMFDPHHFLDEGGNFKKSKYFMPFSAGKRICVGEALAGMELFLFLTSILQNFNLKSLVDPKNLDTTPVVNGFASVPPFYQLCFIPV

For the compound `O=c1c(CCc2ccccc2)nc2cnc(N3CCOCC3)nc2n1C1CC1`, the results for the Potency in assay [1] and in assay [5] were above 11.4 µM and above 46 µM, respectively. In addition, the activity change, negative = inhibition in assay [2] was -19.2%; in [3], 4.06%. In addition, the activity, negative = inhibition in assay [4] is 3.71%. For the same compound, the Potency result in [6], in [7], in assay [8], in [9] and in assay [10] was “inactive” throughout. In addition, the result in assay [11] was inactive.
On to `Cc1ccccc1-c1cc(N2CCNCC2)ncn1`, for which the Potency in assay [1] was above 11.4 µM; in assay [12], above 46 µM; in [5], above 46 µM. For the same compound, the activity change, negative = inhibition in assay [2] was 8.27%; in assay [3], 15.7%. Also, the activity, negative = inhibition in assay [4] was 8.55%. Also, the Potency entry in [6], in assay [13], in assay [7], in [8], in assay [9] and in assay [10] was “inactive” throughout. Moreover, the result in assay [11] was inactive.
With `COc1ccc2[nH]cc(CCNc3cc(-c4ccccc4Cl)ncn3)c2c1`, the Potency in assay [1] is above 11.4 µM; in [12] it was above 46 µM; in assay [5] it was above 46 µM; in [7], 12.6 µM (active); in assay [8], 12.6 µM (active); in assay [9] it was 12.6 µM (active). For the same compound, the Potency in assay [10] is 20 µM (active). The activity change, negative = inhibition was 0.747% in [2] and 9.26% in assay [3]. For the same compound, in [4], the activity, negative = inhibition is -11.7%. Besides, the Potency entry in [6] and in [13] was “inactive” throughout. Moreover, the result in assay [11] was inactive.
In the case of `COCCn1c(=O)c(-c2ccccc2)nc2cnc(N3CCOCC3)nc21`, the figures for the Potency in assay [1], in [12] and in assay [5] were above 11.4 µM, above 9.22 µM and above 46 µM, respectively. Also, the activity change, negative = inhibition in assay [2] was -10.7%; in assay [3], 18.3%. Moreover, the activity, negative = inhibition in assay [4] was -4.75%. The Potency result in assay [6], in [13], in assay [7], in assay [8], in assay [9] and in assay [10] was “inactive” throughout. Moreover, the result in [11] was inactive.
In the case of `O=c1c(-c2cccc(Cl)c2)nc2cncnc2n1Cc1ccccc1`, the Potency in assay [1] is above 11.4 µM; in [12], above 9.22 µM; in [5], above 46 µM; in assay [14] it was 1.26 µM (active). Moreover, the activity change, negative = inhibition was -3.36% in assay [2] and -0.741% in [3]. Besides, the activity, negative = inhibition in assay [4] is -3.65%. Besides, the Potency result in assay [6], in [7], in assay [8], in assay [9] and in assay [10] was “inactive” throughout. Also, in [11], the result was inactive.
As to `FC(F)(F)c1ccccc1-c1cncnc1NCc1ccccc1`, the Potency was above 11.4 µM in [1] and above 46 µM in assay [5]. Also, the activity change, negative = inhibition in assay [2] was -12.5%; in [3], -25.7%. For the same compound, in [4], the activity, negative = inhibition was 8.04%. The Potency entry in assay [6], in assay [7], in assay [8], in assay [9] and in [10] was “inactive” each time. Moreover, the result in assay [11] was inactive.
For `COc1cccc(Cn2c(=O)c(CCc3ccccc3)nc3cnc(N4CCOCC4)nc32)c1`, the Potency in assay [1] is above 11.4 µM. The activity change, negative = inhibition in assay [2] is 0.275%; in assay [3] it was -19.1%. The activity, negative = inhibition in [4] was -8.53%. For the same compound, the Potency result in assay [6], in assay [7], in assay [8] and in [9] was “inactive” throughout. For the same compound, the outcome in assay [11] was inactive.
